In the library only some 1.5% were active in any assay of this set; here they are far more common.
RAD54 branch = RAD54 (human) branch migration inhibition; AID 602329; Q92698; RAD54 Holliday junction branch migration, FAM/BHQ fluorescence; inhibition, % at 10.4 µM; actives 0.14% (n = 360,000);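 active means mean normalized replicate activity at least 40 and at least half of replicates scoring 40 or more; inconclusive means only one of the two criteria met; inactive means mean below 40 and under half of replicates reaching 40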;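 further: 0% = median of neutral control wells and 100% = median of positive control wells; inhibitors cause a drop in the FAM fluorescence signal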
Target sequence (Q92698 whole entry, looked up): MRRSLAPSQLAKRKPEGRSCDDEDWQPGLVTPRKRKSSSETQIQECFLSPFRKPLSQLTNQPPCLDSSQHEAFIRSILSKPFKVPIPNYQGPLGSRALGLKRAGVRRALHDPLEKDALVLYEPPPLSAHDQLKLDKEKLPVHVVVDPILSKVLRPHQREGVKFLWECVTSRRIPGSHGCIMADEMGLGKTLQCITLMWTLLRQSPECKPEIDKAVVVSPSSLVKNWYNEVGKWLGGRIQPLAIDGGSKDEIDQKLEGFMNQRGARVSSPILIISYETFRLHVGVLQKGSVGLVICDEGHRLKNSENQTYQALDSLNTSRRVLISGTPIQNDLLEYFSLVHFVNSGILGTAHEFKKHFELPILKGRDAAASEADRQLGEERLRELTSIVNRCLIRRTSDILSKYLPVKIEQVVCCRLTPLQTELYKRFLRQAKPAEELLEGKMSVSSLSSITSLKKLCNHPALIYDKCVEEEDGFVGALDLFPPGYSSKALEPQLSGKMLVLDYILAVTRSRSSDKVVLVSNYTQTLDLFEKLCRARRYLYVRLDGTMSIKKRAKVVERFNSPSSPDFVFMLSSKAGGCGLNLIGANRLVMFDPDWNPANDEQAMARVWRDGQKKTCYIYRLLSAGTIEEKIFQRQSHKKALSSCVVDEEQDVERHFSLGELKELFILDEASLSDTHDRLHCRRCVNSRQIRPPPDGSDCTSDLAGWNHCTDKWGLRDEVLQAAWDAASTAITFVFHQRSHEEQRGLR
NRP1-CendR mod = alters CendR peptide binding to human NRP-1. O14786. FAM-RPARPAR peptide binding to NRP-1, fluorescence polarization. inhibition, % at 25 µM. actives 0.85% (n = 360,000);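 active means inhibition or corrected inhibition above about 18%, plus a signal ratio from 0.5 to 1.5, limit read from the data, passing the limit was not always enough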
miR122 inh = blocks miR-122 activity in Huh7 sensor cells | AID 602342 | actives 0.3% (n = 340,000) | activation (reporter increase), % at 12.5 µM | Huh7 miR-122 Renilla luciferase sensor, 48 h; neutral wells = 0, positive control = 100;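 active means mean replicate activation score at least 90 and every replicate individually at or above 90; inconclusive means only one of the two criteria met; inactive means neither criterion met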;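 further: higher luciferase means less miR-122 activity so hits act as miR-122 inhibitors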
RAD52 anneal inh = RAD52 (human) annealing inhibition | P43351 | actives 0.46% (n = 360,000) | recombinant RAD52 DNA annealing, FRET fluorescence | inhibition, % at 18.7 µM;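 active means every replicate showing at least 50% inhibition; inconclusive means mean inhibition at least 50% but not in every replicate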
FID counter = counter-screen for HCV NS3 helicase inhibitors: DNA intercalator displacement | DNA fluorescent intercalator displacement, fluorescence | inhibition, % at 7.9 µM | actives 0.17% (n = 290,000) | AID 1845; in the data active means inhibition above about 37%;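 further: 0% = vehicle and 100% = reference compound; higher means more ethidium bromide displaced from hairpin DNA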
Glyco luc inh = blocks N-linked glycosylation in D54 reporter cells. AID 588692. actives 0.23% (n = 360,000). reporter increase, % at 12.5 µM. D54 ERlucT glycosylation luciferase reporter, 24 h; percent of 100 nM tunicamycin response;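 active means mean luciferase reporter signal, scaled so untreated is 0 and the glycosylation-blocking control 100, at or above a set limit in every replicate; inconclusive means mean reaches the limit but not every replicate does; inactive means mean below the limit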;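 further: luciferase carries N-glycosylation sites so blocking glycosylation raises the light; 0% = median of neutral control wells and 100% = median of 100 nM tunicamycin wells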
Active calls of the source: *; ? = inconclusive; nt = no result shown; ! = repeats disagree; [ ] = remark or other dose.

SMILES	RAD54 branch	NRP1-CendR mod	miR122 inh	RAD52 anneal inh	FID counter	Glyco luc inh
COCCCNC(=O)Cn1ccc(NC(=O)OCc2ccccc2)nc1=O	5.5	8.5	5.0	-0.7	nt	1.9
CN(c1ccc(OCC(=O)OCC(=O)Nc2ccc([N+](=O)[O-])cc2)cc1)S(=O)(=O)c1cccs1	-4.3	32.4*	nt	-36.1	nt	-1.2
COc1ccc(NC(=O)N2C[C@@H]3N[C@H](C2)[C@@H]3c2ccc(-c3ccc(OC)cc3)cc2)cc1	nt	nt	nt	67.6*	nt	nt
COC(=O)CCC(=O)N(CCN(Cc1ccccc1)C(=O)CCC(=O)OC)Cc1ccccc1	nt	0.0	nt	-5.1	nt	0.8
COc1ccc2c3c([nH]c2c1)[C@H](CO)N(C)CC31CN(C(=O)c2cccnc2)C1	nt	nt	nt	9.1	nt	nt
CC(C)c1cccc(-c2ccc3c(c2)S(=O)(=O)c2cccc(C(=O)NCc4ccccc4)c2C3=O)c1	-11.2	0.9	0.9	-10.8	nt	92.0*
COc1cccc(C(NC(C)=O)c2nc(-c3ccc(F)cc3OC)cs2)c1 (configuration not stated)	-3.3	-1.1	7.5	-2.6	nt	49.8*
COc1ccc(C(O)Cn2c(=N)n(CCCN(C)C)c3ccccc32)cc1 (configuration not stated)	-2.0	-1.4	-10.5	nt	38.0*	-6.1
CCOc1ccccc1CN1CCCC(C(=O)Nc2cccc(-n3cccn3)c2)C1 (configuration not stated)	-10.6	-5.5	2.6	-15.7	38.8*	-0.9
Cc1cc(=O)[nH]c(N=N/C(=N/Nc2ccc(O)cc2)c2ccccc2)n1	9.8	6.2	-0.4	nt	-0.2	-0.2
O=C(NC1CCCC1)C(c1ccccc1F)N(C(=O)Cc1cccs1)c1ccc2c(c1)OCCO2 (configuration not stated)	nt	-13.3	172.1*	-6.8	-35.1	-2.6
CCCCCc1cc(=O)oc2c(C(CCN3CCCCC3)c3ccc4c(c3)OCO4)c(OC)cc(OC)c12 (configuration not stated)	-7.0	8.1	35.5	16.4	nt	1.1
CC(=O)NC(=O)c1cnn(-c2ccccc2)c1N	nt	36.4*	nt	-4.0	0.7	-1.7
COCCNc1nc(-c2cc(-c3ccccc3)on2)cc(C(C)C)n1	-5.5	26.5*	-3.3	nt	nt	-3.1
O=[N+]([O-])c1ccc(N2CCN(Cc3ccccc3)CC2)c(S(=O)(=O)N2CCOCC2)c1	-3.3	30.3*	-0.9	nt	11.5	-2.5
CCCn1c(=N)n(CC(O)c2ccc(C)cc2)c2ccccc21 (configuration not stated)	nt	4.9	nt	-5.2	6.5	0.0
COC(=O)C[C@H]1c2cc(C(F)(F)F)ccc2S(=O)(=O)N1Cc1ccccc1	6.2	25.3*	14.1	-12.3	nt	-3.4
O=S(=O)(NCc1cccnc1)c1ccc(Cl)c2ccccc12	-11.0	18.6	174.7*	-11.5	-17.2	-4.5
C[C@@H]1CN([C@@H](C)CO)C(=O)c2cc(NC(=O)Nc3ccc(F)cc3)ccc2O[C@@H]1CN(C)S(=O)(=O)c1ccccc1	-2.5	nt	13.6[16.7 µM]	-9.7	nt	nt
CCCCCC(C)NC(=O)CN1C(=O)NC(C)(c2ccc3ccccc3c2)C1=O (configuration not stated)	-7.0	-8.6	-9.5	-18.8	-42.4	0.5
CN(C)CC(=O)Nc1ccc2c(c1)[C@H]1C[C@H](CC(=O)N3CCOCC3)O[C@H](CO)[C@H]1O2	-10.3	nt	-3.3[16.7 µM]	nt	nt	nt
C[C@H](CO)N1C[C@H](C)[C@@H](CN(C)Cc2ccc(Oc3ccccc3)cc2)Oc2ncc(-c3cncnc3)cc2C1=O	nt	nt	-35.5[16.7 µM]	nt	nt	nt
CCCCOC(=O)CCn1c(=S)oc2ccccc21	-20.0	53.4*	-1.1	nt	0.7	0.0
CCOC(=O)C(=CN(CCc1ccccc1)CC(=O)OC)C(=O)OCC	-12.4	25.6*	-6.2	3.2	-1.6	0.1
C[C@@H]1CN([C@H](C)CO)C(=O)Cc2cc(NC(=O)NC3CCCCC3)ccc2O[C@@H]1CN(C)Cc1ccc(C(F)(F)F)cc1	-5.2	nt	0.8[16.7 µM]	8.1	nt	nt
SMILES	RAD54 branch	NRP1-CendR mod	miR122 inh	RAD52 anneal inh	FID counter	Glyco luc inh
Cc1nc2ccc(NS(=O)(=O)c3ccc(C)c(C)c3)cc2s1	4.9	-7.5	23.2	nt	-16.8	-0.3
C[C@H]1CN([C@@H](C)CO)C(=O)Cc2cc(NC(=O)CCC(F)(F)F)ccc2O[C@H]1CN(C)S(=O)(=O)c1ccc(F)cc1	-0.7	15.3	0.3[16.7 µM]	-0.9	nt	40.0*
CC(C)NC(=O)N1[C@@H](CO)[C@@H]2c3ccccc3N(C(=O)Nc3cccc(Cl)c3)C[C@@H]21	2.4	nt	-2.8[16.7 µM]	-12.9	nt	nt
CC(=O)c1cccc(-c2ccnc3c2CC(C(=O)NCc2cccs2)O3)c1 (configuration not stated)	1.4	-14.5	10.0	-70.0	nt	34.5*
CCOC(=O)c1c(C)oc2c1c(C=NCCO)c(O)c1ccccc12	nt	35.1*	nt	-21.9	1.6	3.6
COc1ccc(C(C)(C)C)cc1NC(=O)CCc1c(C)noc1C	-3.4	28.4*	2.6	-0.4	nt	0.9
C[C@@H]1CN([C@@H](C)CO)C(=O)Cc2cc(NC(=O)CCC(F)(F)F)ccc2O[C@@H]1CN(C)S(=O)(=O)c1ccc(F)cc1	4.5	nt	-9.6[16.7 µM]	-6.8	nt	nt
Oc1ccc(C[C@H]2CN([C@@H](Cc3ccccc3)CN3CCCC3CN3C(=S)NC[C@@H]3Cc3ccccc3)C(=S)N2CC2CCCCC2)cc1 (some centres not stated)	nt	-4.5	nt	-19.9	nt	nt
CCOC(=O)c1c(NC(=O)OC)sc(C(=O)N(C)C)c1C	nt	10.2	2.7	nt	-17.0	-0.2
CN(C)c1cc(Nc2ccc(O)cc2)c([N+](=O)[O-])c2nonc12	1.4	-8.8	-3.2	-4.5	4.5	1.2
Cc1ccc(N2C(=O)C(Cl)=C(NCc3ccccc3)C2=O)c(C)c1	4.4	20.9*	-1.9	nt	-8.0	1.5
COc1ccc2c3c(n(C)c2c1)[C@H](CO)N(C(=O)C1CCOCC1)CC31CCN(Cc2cccc(F)c2)CC1	nt	nt	nt	13.7	nt	nt
O=C(/C=C/Sc1ccc(C(F)(F)F)cn1)c1ccccc1	2.3	7.0	-3.7	-19.9	-2.5	37.3*
CCN(CC)S(=O)(=O)c1cc(NS(=O)(=O)c2cc(Cl)ccc2Cl)ccc1C	4.6	9.1	391.9*	-32.9	-22.5	-1.3
O=c1oc2c(-c3cccc(F)c3)cc(O)cc2s1	0.9	33.3*	nt	-12.5	-15.1	2.6
COc1ccc(NC2CCCN(C(=O)CSc3ccncc3)C2)cc1 (configuration not stated)	-2.3	23.0*	-8.4	-8.6	-5.0	5.9
Cc1ccc2nc(N3CCN(C)CC3)c(C=O)c(=O)n2c1	8.8	21.6*	-8.9	-7.5	-4.2	1.0
COc1ccc(CCn2c(=N)c(C(=O)NCC3CCCO3)cc3c(=O)n4cccc(C)c4nc32)cc1 (configuration not stated)	11.4	-4.7	nt	-20.5	17.7	40.9*
Cc1ccc(C2CC(c3ccc(Cl)cc3)=NNC2=O)cc1 (configuration not stated)	-3.4	-11.3	9.8	nt	-11.7	-2.2
C[C@H](CO)N1C[C@H](C)[C@H](CN(C)Cc2ccncc2)Oc2c(NC(=O)C3CCCCC3)cccc2C1=O	4.7	nt	22.4[16.7 µM]	4.9	nt	nt
CCCCNS(=O)(=O)c1ccc(OC)c(Cl)c1Cl	-4.9	-6.8	221.8*	nt	-5.9	-2.0
COC(=O)C[C@H]1c2cc(C(F)(F)F)ccc2S(=O)(=O)N1C1CCCC1	6.2	24.1*	-1.4	-6.1	nt	-0.9
O=C(C1CCC1)N1CC(=O)N2[C@H](CO)[C@@H](c3ccc(C#Cc4cccc(F)c4)cc3)[C@@H]2C1	nt	nt	nt	0.9	nt	nt
